Reference: the supplement of paper PMC6555819

Key:
Test in all cases: PBM binding z-score (relative to random genomic background probes); higher = stronger binding; sequences stand for … in GC…GCGATTGACAGCGTAGAATGAAGG
[1] = system: FXR:RXRa (NR concentration 270 nM, RXRa partner concentration 90 nM)
Procedure, shortened: (§1)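 Antibodies against each partner of ligand-free nuclear receptor dimers (one per run) detected binding on custom Agilent 4×180K protein-binding microarrays after 1 h incubation. The double-stranded probes had 34-nt variable regions carrying direct-repeat seeds, single-nucleotide variants, half-site ablations and random human genomic background sequences. Binding z-scores, from regression-normalized fluorescence, use the random background probes as reference.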

[2] = system: LXRa:RXRa (NR concentration 270 nM, RXRa partner concentration 90 nM)
Procedure, shortened: as §1

[3] = system: LXRa homodimer (NR concentration 270 nM)
Procedure, shortened: as §1

[4] = system: LXRb:RXRa (NR concentration 270 nM, RXRa partner concentration 90 nM)
Procedure, shortened: as §1

[5] = system: LXRb homodimer (NR concentration 270 nM)
Procedure, shortened: as §1

[6] = system: PPARa:RXRa (NR concentration 270 nM, RXRa partner concentration 90 nM)
Procedure, shortened: as §1

[7] = system: PPARg:RXRa (NR concentration 180 nM, RXRa partner concentration 90 nM)
Procedure, shortened: as §1

[8] = system: PPARg:RXRa 270nM:90nM, anti-RXR (NR concentration 270 nM, RXRa partner concentration 90 nM)
Procedure, shortened: as §1

[9] = system: PPARg:RXRa 30nM:10nM, anti-RXR (NR concentration 30 nM, RXRa partner concentration 10 nM)
Procedure, shortened: as §1

[10] = system: PPARg:RXRa 90nM:30nM, anti-RXR (NR concentration 90 nM, RXRa partner concentration 30 nM)
Procedure, shortened: as §1

[11] = system: PPARg:RXRa DBDmut IVT, anti-RXR (DBD mutation: RXRa K156A/R161A, NR concentration 270 nM, RXRa partner concentration 90 nM)
Procedure, shortened: as §1

[12] = system: PPARg:RXRa IVT, anti-PPARg (NR concentration 270 nM, RXRa partner concentration 90 nM)
Procedure, shortened: as §1

[13] = system: PPARg DBDmut:RXRa IVT, anti-PPARg (DBD mutation: PPARg1 K132A/R137A, NR concentration 270 nM, RXRa partner concentration 90 nM)
Procedure, shortened: as §1

[14] = system: PPARg DBDmut IVT, anti-PPARg (DBD mutation: PPARg1 K132A/R137A, NR concentration 270 nM)
Procedure, shortened: as §1

[15] = system: PPARg homodimer (NR concentration 180 nM)
Procedure, shortened: as §1

[16] = system: PXR:RXRa (NR concentration 270 nM, RXRa partner concentration 90 nM)
Procedure, shortened: as §1

[17] = system: PXR homodimer (NR concentration 270 nM)
Procedure, shortened: as §1

[18] = system: RARa:RXR (NR concentration 270 nM, RXRa partner concentration 90 nM)
Procedure, shortened: as §1

[19] = system: RARa homodimer (NR concentration 270 nM)
Procedure, shortened: as §1

[20] = system: RARb:RXRa (NR concentration 270 nM, RXRa partner concentration 90 nM)
Procedure, shortened: as §1

Sequence | PBM binding z-score [1] | PBM binding z-score [2] | PBM binding z-score [3] | PBM binding z-score [4] | PBM binding z-score [5] | PBM binding z-score [6] | PBM binding z-score [7] | PBM binding z-score [8] | PBM binding z-score [9] | PBM binding z-score [10] | PBM binding z-score [11] | PBM binding z-score [12] | PBM binding z-score [13] | PBM binding z-score [14] | PBM binding z-score [15] | PBM binding z-score [16] | PBM binding z-score [17] | PBM binding z-score [18] | PBM binding z-score [19] | PBM binding z-score [20]
TGAATCAGGTTAAAGATCAGGGAACGTGGCGTCG | 0.631 | 0.732 | -0.19 | 0.221 | -0.0822 | 3.29 | 4.92 | 5.85 | 5.28 | 6.34 | 2.15 | 3.33 | 0.98 | 0.175 | 0.529 | 0.343 | -0.173 | 1.17 | 0.262 | 0.993
CCTCGGAGGACAACTGGAGGTCAGAGCTGCCAGA | 1.53 | 3.1 | 5.05 | 1.94 | -0.251 | 1.99 | 0.231 | 0.569 | -0.723 | 0.0567 | 0.198 | 0.595 | -1.19 | -1.87 | 2.05 | 2.52 | 0.545 | 2.84 | 0.162 | 3.07
ATCTCTAGGTTAAGTTCAGTGAAAGATCGATAGA | 1.78 | 2.76 | 1.8 | 1.49 | 1.76 | 2.41 | 1.87 | 2.34 | 1.11 | 1.83 | 3.77 | 3.34 | 1.74 | 1.46 | 2.01 | 2.47 | 2.53 | 1.75 | 1.83 | 2.61
TCATATAGGTAAACAGGTGATAGTCCGTAAGTTA | 0.91 | 0.907 | 0.318 | 0.806 | -0.237 | 1.73 | 2.35 | 3.2 | 4.04 | 3.64 | 4.54 | 3.86 | 2.2 | 1.3 | 1.51 | 0.551 | 0.241 | 0.892 | 1.46 | 0.497
TCTAGTAGGTTAGTCGGGGCATTCAGCCAACATA | 0.874 | 0.731 | 0.367 | 1.54 | 0.412 | 1.9 | 0.856 | 2.5 | 2.88 | 2.8 | 4.91 | 4.13 | 0.243 | 0.851 | 1.41 | 0.733 | 0.807 | 0.939 | 0.282 | 0.996
AGAATCAGGTTAAGATCAGGGAAACAGAATACAT | 0.729 | 0.662 | 0.295 | 0.799 | 0.474 | 1.68 | 1.18 | 1.05 | 0.692 | 0.624 | 2.26 | 2.1 | 1.36 | 1.33 | 1.01 | 0.297 | 1.14 | 0.552 | 1.62 | 1.1
CCTACTGGGCCATTCAGAGTTCATTGATCATATG | 0.991 | 2.71 | 6.11 | 1.86 | -0.389 | 2.28 | 1.04 | 1.61 | 0.0346 | 0.782 | 4.56 | 3.73 | -0.222 | 0.266 | 0.849 | 4.72 | 8.94 | 1.75 | -0.457 | 1.82
TAGCCTAGGTTATTGGGCCAGTATAGTACGCATC | -0.0933 | 0.0825 | -0.331 | 0.173 | -0.786 | 1.61 | 1.5 | 1.51 | -0.136 | 0.762 | 2.14 | 2.87 | -0.637 | 0.0704 | -0.257 | 0.000197 | -0.646 | 0.299 | -1.1 | 0.689
CAAACTAGGTCAAAGGGCAAAGTCGAGCCAACCA | 6.12 | 5.04 | 1.25 | 4.01 | 0.969 | 6.94 | 12.9 | 10.6 | 11 | 11.7 | 8.37 | 8.59 | 2.1 | 1.17 | 2.46 | 4.09 | 0.769 | 6.57 | 0.986 | 4.51
TCTACTTGGTCAAAGGTCACACACTCGAAATGCG | 6.58 | 5.85 | 4.37 | 5.9 | 2.26 | 6.72 | 11.9 | 9.98 | 10.5 | 11 | 3.83 | 6.58 | 2.43 | 3.34 | 4.9 | 6.09 | 1.84 | 7.73 | 4.11 | 5.29
ATCTCTAGGTAAGACTCAGTTCAGAGAAGAACGC | 0.455 | 0.578 | 0.401 | -0.0123 | 0.78 | -0.0205 | 0.366 | 0.339 | 0.28 | 0.268 | 1.92 | 1.16 | 1.58 | 0.9 | 1.02 | 0.856 | 1.56 | 0.299 | 0.962 | 0.134
ACTTACGGGTCAATGAGGTTATAGCACGCGTATA | 5.51 | 4.96 | 0.962 | 4.08 | 1.04 | 5.25 | 4.45 | 4.61 | 2.44 | 3.5 | 3.32 | 3.66 | 1.87 | 1.58 | 1.79 | 4.89 | 2.68 | 4.53 | 1.1 | 3.86
CCTTGCGGGTCACTCCAGGTTATAGCATCGGAGT | 4.22 | 7.4 | 1.24 | 4.85 | -0.435 | 4.25 | 4.41 | 4.41 | 1.34 | 3.35 | 4.56 | 4.95 | 0.399 | 0.356 | 1.54 | 4.59 | 0.258 | 3.14 | 0.115 | 3.11
CTTATTAGTTGACCATAAGGGCAACCGAAGCTCG | 0.831 | 0.356 | 0.185 | 0.373 | 0.837 | 0.629 | 0.439 | 0.266 | 0.208 | 0.259 | 0.601 | 0.869 | 1.18 | 1.03 | 0.708 | 0.686 | 0.516 | 0.781 | 1.3 | 1.72
CGTGCAAGGTCAAGGTCAGTGAAAGAGACTCGAA | 7.71 | 5.78 | 1.12 | 4.86 | 0.639 | 6.13 | 6.66 | 6.55 | 2.87 | 5.51 | 3.53 | 4.59 | 1.6 | -0.363 | 4.25 | 4.99 | 1.2 | 5.11 | 2.15 | 5.53
TTACCAAGCTGAAGGTCGTTGATCCCTCTGTAGA | 1.61 | 1.68 | -0.245 | 1.04 | -0.907 | 1.03 | 0.527 | 2.36 | 0.492 | 1.8 | -0.256 | -0.224 | -1.71 | -1.67 | -0.217 | 1 | -0.159 | 0.87 | -1.08 | 0.656
TGGAGTAGGTTAGTCGGGGCATTCAGCCAACATA | 0.43 | 0.268 | 0.358 | 1.05 | 1.05 | 1.31 | 0.778 | 1.32 | 0.564 | 1.22 | 3.42 | 3.51 | -0.389 | -0.234 | 1.08 | 0.401 | 0.996 | 0.374 | 0.676 | 1.03
TCTATTAGTTGATTAGGGTAACCGAAACAGCGGA | 0.555 | 0.884 | 0.302 | 1.09 | 0.799 | 1.01 | 0.052 | 1.86 | 3.73 | 2.87 | 2.12 | 1.19 | 1.29 | 1.26 | 0.518 | 0.646 | 0.346 | 0.855 | 1.41 | 0.609
